Data published in the supplement of paper PMC3334620.
Whole data set: some 33,000 sequences, median “E-score (-0.5 to 0.5)” near -0.015, cut for the highest 2% near 0.3. The sample holds the highest values, similar sequences and a random draw of the others, so the mix is not that of the screen.

biological target: T1, Abf1 (UniProt P14164); assay: PBM E-score (8-mer binding enrichment) (E-score (-0.5 to 0.5)); higher = stronger / more preferred TF binding; settings: protein concentration: 200 nM; construct: GST-full length
T1 sequence: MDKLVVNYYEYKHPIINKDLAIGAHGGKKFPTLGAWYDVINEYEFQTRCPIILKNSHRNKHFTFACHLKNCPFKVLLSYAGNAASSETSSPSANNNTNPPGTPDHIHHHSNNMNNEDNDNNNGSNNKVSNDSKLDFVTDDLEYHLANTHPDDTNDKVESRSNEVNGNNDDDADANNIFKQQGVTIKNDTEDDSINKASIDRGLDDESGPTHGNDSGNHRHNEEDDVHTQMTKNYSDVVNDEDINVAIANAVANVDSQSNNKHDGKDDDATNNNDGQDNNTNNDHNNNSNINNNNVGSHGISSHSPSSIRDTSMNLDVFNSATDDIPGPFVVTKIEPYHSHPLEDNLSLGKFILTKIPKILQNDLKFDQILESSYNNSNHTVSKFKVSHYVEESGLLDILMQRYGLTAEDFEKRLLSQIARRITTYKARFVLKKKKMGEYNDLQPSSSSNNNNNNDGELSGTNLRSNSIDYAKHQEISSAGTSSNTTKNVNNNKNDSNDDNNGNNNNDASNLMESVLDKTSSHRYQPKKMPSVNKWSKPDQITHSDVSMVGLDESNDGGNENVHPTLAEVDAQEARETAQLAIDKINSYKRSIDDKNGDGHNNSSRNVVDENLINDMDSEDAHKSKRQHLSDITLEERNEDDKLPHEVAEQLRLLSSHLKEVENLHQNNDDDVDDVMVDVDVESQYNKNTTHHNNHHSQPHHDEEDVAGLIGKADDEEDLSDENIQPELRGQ
Description: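 Universal 'all 10-mer' protein binding microarrays (Agilent AMADID 015681) probed with GST-tagged S. cerevisiae TFs (full-length or DBD) made by in vitro transcription/translation (PURExpress), about 100-200 nM. Bound TF was detected with fluorescent anti-GST. Each ungapped 8-mer (which stands for itself and its reverse complement) is scored by the PBM enrichment score (E-score), a modified Wilcoxon-Mann-Whitney statistic from -0.5 to +0.5, computed with the Universal PBM Analysis Suite. Scale: above 0.35 generally sequence-specific binding.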

Sequence	PBM E-score
AGACATCG	0.111
AACGGACC	-0.168
CGTATCAA	0.343
GCGAAAGC	-0.15
GACGATTA	0.31
CGAGGATC	0.101
GACTGAAA	-0.037
AAGATATA	0.162
CCTACGCC	-0.0667
ATCATCGA	0.175
CGGGTTAG	-0.173
CATTCGTA	0.308
GCCGTCAC	0.0578
AACCGTGG	-5e-05
GATCCTAA	0.0497
CGTCGTAC	0.399
GAATATCC	0.0475
TGATAACA	0.341
CATTAGTC	-0.14
ACGTATAG	0.186
AAAGATCA	0.164
ATGTCACC	0.429
GTGATCCA	0.132
AGACTTCA	-0.0675
GGAAGTGA	0.329

Sequence	PBM E-score
AGATCACG	0.35
AGGTACCT	-0.101
CCTATTCC	-0.139
AGTATGAA	0.135
GAAGAAAC	-0.133
ATGCAGCG	-0.174
CTATGTCA	0.31
TCTTATCA	0.316
ATTAGTGA	0.365
GCTCGAGA	-0.143
TCCGTGAA	0.238
AATTCTCG	0.162
TATTACGA	0.311
CGCAAACC	-0.124
ACATCAGT	-0.0164
GATCACAC	0.118
GCCCACGA	0.019
CATAGAAA	0.105
AGTACGGC	0.224
CATATACC	-0.0104
ATAAATAG	0.104
AGGTGACA	0.362
CTTTACCC	-0.141
CGTTACAA	0.195
TCACACAA	0.0163

Sequence	PBM E-score
AGACGATC	0.113
CCAGACAG	-0.2
GCGTGAGA	0.168
AATATCGG	0.187
AAATGACG	0.187
ATACGGAC	0.142
CAGATGAC	0.058
CATCGTGG	0.0192
TACCAAAA	0.0276
AATTCACT	-0.102
AGAGTGAA	-0.0316
CCACGAAG	0.0703
AGTGTTTG	-0.0678
GATTATTA	0.0366
GGGTGAAA	0.0485
CGGCCAAC	-0.133
AGTGACTC	0.149
AGTGATTC	0.207
GCACACGC	-0.209
GGACCCCC	-0.249
GATATAAC	0.307
GCCATGAA	-0.0667
CGTACGCC	0.155
CATATCAC	0.389
ATACGTAC	0.165

Sequence	PBM E-score
CAAATAGA	0.0564
ACTTACGC	-0.0756
CTTTCGTA	0.376
TCGATTAA	0.0311
CGTTCGGC	0.0205
CTTCGTGA	0.317
CACAGTTA	0.164
GAGTGAGC	0.033
CGCATTTC	-0.0669
GCGTACGC	-0.158
GACGTGCA	0.358
ATCACTAC	0.375
ACTCGTGA	0.162
CTGATCAA	-0.114
GTATGAGA	0.145
GCTCCTGA	-0.23
TCACGCCA	0.113
GTGGAGAA	0.0678
AAATGAGG	0.0174
ATCCCCGC	-0.211
TGACGACA	0.361
CCGTTTTA	0.203
AGTGGCGA	0.0606
GAATTGGA	-0.016
CTCCATGC	-0.265

Sequence	PBM E-score
ACCGTTTC	0.0554
CCGGGTGA	0.12
ACATGATA	0.315
CACGATAA	0.296
ATTTATGA	0.229
CGATATTA	0.326
GAAACTTC	0.0521
ATACGACC	0.239
CATGAACC	-0.00224
AACATTTA	0.0911
TAATTGGA	0.141
AATGACGT	0.125
CCCGCTCG	-0.0943
GCCCTCTA	-0.224
GACGCCGA	0.0176
GAATATCA	0.334
CGAATGGA	0.0823
GCGTCGGA	-0.111
ACCCTTCA	-0.0788
ACATACGG	0.3
AGTGACCG	0.125
ACGAAGTG	0.301
CGTAATAC	0.303
CAAGATCA	0.16
CTATCACA	0.199

Sequence	PBM E-score
GGTCGACA	-0.106
CGTTCGAA	0.311
GCGAGGAA	-0.0784
CTTTATCC	-0.0621
ATTACGGC	0.184
ATCACGTA	0.218
AACCGTCG	0.298
AGTCGAAT	-0.178
GGTGATTA	0.242
CCGTGACG	0.198
AACGACAG	0.196
GGTGCACA	-0.05
ACGTCGAA	0.163
ATATCAGC	0.00929
CACTTCGA	0.223
AGAAACCT	-0.237
ACACTACA	0.169
CGGAAGTA	-0.0352
GGCGTCAA	-0.206
AGACGGGG	0.0661
ACCACGAA	0.0971
TCATGACA	0.323
GAGACATA	0.0808
AATATCGA	0.0788
GAAATGAA	0.164

Sequence	PBM E-score
AAACTCGC	-0.0402
ACCATCCC	-0.155
TACTAATA	0.0826
GATTATCC	0.152
GTCGTAAA	0.184
CTGTACAA	0.109
CGCACCAA	-0.0891
ATTGACGC	-0.156
CTCCTCCC	-0.201
ACGACGCA	0.262
CTCATCAA	0.192
ACGACAAA	0.369
CCGTGAAG	0.136
CAGACGAA	0.324
GGTACGGA	0.13
GCCCTACC	-0.149
GGATGAGA	-0.0398
ATTACGGA	0.303
CACGACGG	0.356
ACACGACC	-0.00503
ACCACGCT	-0.0224
CACGAACA	0.186
ACGCAGCG	-0.162
GAGATATA	0.147
CACGACCG	-0.0182

Sequence	PBM E-score
AGAGACCC	-0.221
CACGTACA	0.0758
AAATGGAC	0.0432
GCTTTATA	-0.0302
CGTGATAA	0.408
AGGTTTGA	-0.188
ATGATAAC	0.339
CTATCGTC	0.252
ACGGGTGG	0.0777
TGATAAAA	0.337
CGTCATCC	0.167
ATTTCTTA	0.0563
GGACGACC	0.0608
AGAATGTC	0.188
ATATGATG	0.191
AATTTATA	0.191
CCTGGCCA	-0.161
CCGTACGC	0.241
GGTACGAA	0.339
AACACTTG	-0.0627
ATGATCAA	0.273
CCGATCCG	-0.0938
CCTTCGTA	0.292
CACTTCAG	0.0421
AAGCGCCA	-0.247

Sequence	PBM E-score
CTGACGAA	0.239
GAATGATA	0.397
ATACGGAG	0.0972
GCCGTGCA	0.223
GAGAGTGC	-0.192
CCGCACGA	0.376
GTATATCA	0.386
AATTTCGC	-0.0531
AGGGAGGA	-0.187
CGTCGTCA	0.24
ACTTCGTA	0.297
CAGCAGAG	-0.263
ACCGTACA	0.327
GCCATAGA	-0.126
GTTTATGA	0.11
GCATATGA	0.028
AATTCTGT	-0.144
CAAGTGAC	0.242
ATGTCGGG	0.0062
CGTCACGA	0.336
GCCAGCCC	-0.375
ATGATCAG	0.269
CGCGTACG	0.271
ATCCACGA	0.199
